According to PubChem BioAssay AID2018 (Sanford-Burnham Center for Chemical Genomics, 2009):
Screen size: about 1,200 compounds; about 600 (50%) were called active. Rule as the data show it: active = inhibition above about 42%; inactive = the rest. So high a share suggests a set chosen from earlier hits. Some of the results follow. Potency and affinity values are given separately.

biological target: SUMO-conjugating enzyme UBC9 (Homo sapiens) (UniProt P63279); experiment: blockers of UBC9-mediated SUMO conjugation – biochemical, AlphaScreen, SUMOylation inhibitor project, confirmation (AID 2018); conditions: AlphaScreen in vitro SUMOylation assay; at 35 µM; active compounds read high
Sequence (P63279 whole entry, looked up): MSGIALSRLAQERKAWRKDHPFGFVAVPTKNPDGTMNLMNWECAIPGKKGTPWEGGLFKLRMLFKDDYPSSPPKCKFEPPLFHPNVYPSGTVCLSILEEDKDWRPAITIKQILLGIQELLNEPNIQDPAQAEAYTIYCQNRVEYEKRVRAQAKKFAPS

inhibition, inactive:
N#CC(C(=O)NC1CC1)c1nc2ccccc2nc1N1CCCC1 (centres undefined) 29%
CCOC(=O)C1=C(C)NC(=O)CC1c1cc2c(cc1[N+](=O)[O-])OCO2 (centres undefined) 14.6%
CC(C)CC(=O)Nc1ccc2oc(-c3cccnc3)nc2c1 16.9%
O=C1OC(Nc2ccc3ncccc3c2)c2ccccc21 (centres undefined) 2.1%
N#CC1=C(N)Oc2n[nH]c(-c3cccs3)c2C1c1cccs1 (centres undefined) 33.5%
O=C1N=c2ccccc2=C1c1c(O)n(-c2cccc(F)c2)[nH]c1=O 12%
O=C(CNc1cccc2ccccc12)c1ccc([N+](=O)[O-])cc1 26.3%
O=C(CNc1cccc2ccccc12)N/N=C/c1ccc([N+](=O)[O-])o1 37.5%
CC(=O)Oc1c(/C=C(\C#N)C(N)=O)[nH]c2ccccc12 21.9%
Fc1ccc(NC(=S)Nc2cccc3ccccc23)cc1F -4.6%
COc1ccc(CCn2c(N)c(C(=O)NCc3ccco3)c3nc4ccccc4nc32)cc1OC 9.7%
CCCS(=O)(=O)c1c(S(=O)(=O)CCC)c2c(N)cccn2c1C(=O)c1ccc(Br)cc1 23.1%
Cc1ccc(-c2cc(-c3ccccc3O)nc(N/N=C/c3cccnc3)n2)cc1 23%
CCOC(=O)c1c(NC(=O)C2C3C=CC(CC3)C2C(=O)O)sc(C)c1CC (centres undefined) 20%
O=[N+]([O-])c1c(NCCO)cc(N2CCC3(CC2)OCCO3)c2nonc12 8.2%
C=CCN(CC=C)C(=S)Nc1ccc2nsnc2c1 23.6%
Cc1ccc(C)c(NC(=S)Nc2cccc3cnccc23)c1 16.2%
CCOC(=O)C1=C(N)n2c(s/c(=C/c3ccco3)c2=O)=C(C(=O)OC)C1c1ccco1 (centres undefined) 34%
Brc1ccc(OCCN2CCOCC2)cc1 13.4%
CN(C)CCCn1c(N)c(C#N)c2nc3ccccc3nc21 38.6%
S=C(Nc1ccc2nsnc2c1)N1CCCCC1 18.3%
C=CCc1cccc(/C=N/NC(=O)CNc2cccc3ccccc23)c1O 25.1%
Cc1cccn2c(=O)c3cc(S(=O)(=O)c4ccccc4)c(=N)n(Cc4ccco4)c3nc12 27.5%
Cc1ccc(C(=O)Nc2ccccc2C(=O)N2CCN(c3ccccc3)CC2)cc1 -27.1%
CCC(=O)OCCNc1cc(Sc2nccn2C)c2nonc2c1[N+](=O)[O-] 24.5%
C=CCOc1c(Cl)cc(CNc2ccc3[nH]c(=O)[nH]c3c2)cc1OC 41.5%
NC(N)=N/N=C/c1cc([N+](=O)[O-])ccc1O -9.1%
COCCCNC(=O)c1cccn2c(=O)c3cc4ccccc4cc3nc12 16.5%
S=c1[nH]nc(-c2cccnc2)n1/N=C/C=C/c1ccco1 15.4%
Cc1ccc(C)n1-c1nccc(-c2cccs2)n1 21.2%
CCOC(=O)C1CCCN(c2cc(NCCCO)c([N+](=O)[O-])c3nonc23)C1 (centres undefined) -6.6%
CN(C)S(=O)(=O)c1cc(NC(=O)CNCc2ccccc2)ccc1Cl -19.5%
N#CC1=C(N)N2C(=C(C#N)C1c1ccc(Br)cc1)Nc1ccccc12 (centres undefined) 20.4%
COc1ccc(C2C3=C(CCCC3=O)Nc3c(-c4ccccc4)c(C)nn32)cc1 (centres undefined) 4.2%
COc1ccc2nc(NC(=O)CCc3ccc(OC)c(OC)c3)sc2c1 -27%
Cc1c(C)c2cc(Cl)c(O)c(CN3CCN(C)CC3)c2oc1=O -1%
Cc1ccc(S(=O)(=O)NNC(=S)Nc2c(Cl)cccc2Cl)cc1 -0.4%
Nc1ccc2nc(-c3ccccc3)sc2c1 -1.4%
CCOc1ccc(C2C=C(c3ccccc3)Nc3ncnn32)cc1 (centres undefined) 13.5%
Nc1c(Cl)cc(NC(=O)c2ccccc2C(=O)O)cc1Br 8%
CCN(CC)C(=O)COc1ccc2oc(-c3ccco3)cc(=O)c2c1 -1.1%
COc1ccc(OC)c(/C=N/NC(=O)CCc2ccc(O)c(O)c2)c1 18.5%
COc1ccc(S(=O)(=O)N(C)c2ccc(C(=O)NCc3ccccn3)cc2)cc1 4.9%
COCCCNC(=O)c1c(N)n(-c2ccccc2)c2nc3ccccc3nc12 -25.1%
CCc1c(C)c2cc(Cl)c(O)c(CN(C)C)c2oc1=O 14.3%
COc1ccc(C=Nc2ccc3[nH]ncc3c2)c(O)c1 19.3%
CC(C)N1CCC2(CC1)C(C#N)=C(N)NC(S)=C2C#N 26%
Cn1c(=O)c2cc(NCc3ccccc3)nnc2n(C)c1=O 12.8%
COc1ccc(NC(=S)Nc2ccc3nccnc3c2)cc1 8.4%
C=CCNc1nc(NCc2ccccc2)c(C#N)c2c1CN(C)CC2 36.6%
O=C1N/C(=N/N=C/c2ccccc2O)SC1Cc1ccc(F)cc1 (centres undefined) 7.4%
Cc1cc(NCCO)c2cc(O)ccc2n1 3%
COc1ccc(CC2S/C(=N/N=C/c3ccccc3O)NC2=O)cc1 (centres undefined) 19%
COCCNC(=O)CCC1CCN(Cc2ccc(-c3ccccc3)cc2)CC1 -1.3%
CCC(NC(=O)Nc1ccc(O)cc1)(C(F)(F)F)C(F)(F)F -10.3%
CCOCCCN1CN(Cc2ccco2)CNC1=S 4.1%
Cc1ccc(S(=O)(=O)N2CCCCC2)cc1NC(=O)COC(=O)c1c(F)cccc1F -6.2%
Cc1ccc(-c2nc3cc(N)ccc3o2)cc1 11.5%
O=C1/C(=C/c2ccco2)Oc2c1ccc(O)c2CN1CCCCC1 9.4%

inhibition, active:
COc1cccc2c1C(=O)c1ccc3ccccc3c1C2=O 75.8%
COc1ccc2c(c1)c(=O)oc1c(C)c(OCc3ccc(C(=O)O)cc3)ccc12 65.5%
C=CCn1c(NC(=O)c2ccc(Br)o2)c(S(=O)(=O)c2ccccc2)c2nc3ccccc3nc21 65.4%
CC1(OC(=O)c2cccs2)C(=O)C=C2C=C3CCCN3C=C2C1=O (centres undefined) 83.7%
CC(C)c1ccc(S(=O)(=O)/N=C2/C=CC(=O)c3ccccc32)cc1 102%
COc1ccc(-c2ccc(C(c3c(C)[nH][nH]c3=O)c3c(C)[nH][nH]c3=O)o2)c([N+](=O)[O-])c1 73.1%
COc1ccc(S(=O)(=O)C(C#N)c2nc3ccccc3nc2N2CCCC(C)C2)cc1 (centres undefined) 49.9%
S=C(Nc1ccc2nsnc2c1)NC1CCCCC1 95.3%
CC(C)N(C(=O)Nc1ccc2nccnc2c1)C(C)C 44.2%
O=[N+]([O-])c1ccc(C2Nc3cccc4cccc(c34)N2)cc1 49.3%
COc1cccc(C(c2c(C)[nH]n(-c3ccccc3)c2=O)c2c(C)[nH]n(-c3ccccc3)c2=O)c1OC 89.3%
COc1ccccc1C1Nc2cccc3cccc(c23)N1 77.6%
COc1ccc(S(=O)(=O)Nc2ccc(O)c3ccccc23)cc1 48.3%
CN(CCC#N)C(=O)COC(=O)c1c2c(nc3ccccc13)/C(=C/c1ccco1)CC2 43.2%
CC1=NN(c2ccccc2)C(=O)C1 53.2%
O=c1[nH]c(Nc2ccccc2)cc2ccccc12 102%
O=C1C=C(N2CCOCC2)c2ccccc2C1=O 102%
O=C(Cc1cc(=O)[nH][nH]1)N/N=C/c1cccc2ccccc12 47.2%
COc1ccc(CCNC(=O)c2ccc3nc(-c4ccco4)c(-c4ccco4)nc3c2)cc1OC 73.3%
COC1=C(Nc2ccccc2)C(=O)c2ccccc2C1=O 93%
O=[N+]([O-])c1c(NCCCO)cc(Sc2ccc(Cl)cc2)c2nonc12 42.6%
c1ccc2c3c(cc(N4CCOCC4)c2c1)OC1(N2CCOCC2)CCCCC1O3 (centres undefined) 92%
O=C(NC1(O)C(=O)c2ccccc2C1=O)c1ccccc1 101%
N#Cc1c(N(CCO)CCO)nc(N)c2c(N)nc3c(c12)CC(=O)N3Cc1cccs1 52.9%
O=S(=O)(Nc1cc2nc3ccccc3nc2n1Cc1ccccc1)c1ccc(Cl)cc1 102%
O=C1C=C(NCc2ccccc2)c2ccccc2C1=O 102%
Cc1ccc(O)c(CNc2cccc3cccnc23)c1 49.6%
COc1cccc(CNc2cccc3cccnc23)c1O 43.5%
Oc1ccc(NCc2ccccc2OCc2ccccc2F)cc1 88.9%
Nc1ccc(Br)c2cccnc12 49%
Oc1ccc(Br)cc1CNc1cccc2cccnc12 61.8%
Cc1[nH][nH]c(=O)c1C(c1ccc(-c2cccc(Cl)c2)o1)c1c(C)[nH][nH]c1=O 101%
Cc1[nH]n(-c2ccccc2)c(=O)c1/C=N/N(C)c1ccccc1 73%
S=c1[nH]nc(-c2cc(-c3ccco3)[nH]n2)n1-c1ccccc1Cl 96.5%
O=S(=O)(c1ccc2nc(-c3ccco3)c(-c3ccco3)nc2c1)N1CCOCC1 52%
N#Cc1c2ccc(OCC(N)=O)cc2n2ccccc12 56.5%
Cc1cccc(C(=O)NC2C(=O)NNC2c2ccc(Cl)cc2)c1 (centres undefined) 69.8%
CC1=NN(c2ccccc2)C(=O)/C1=C\c1ccc(Br)s1 75%
CN(C)c1ccc(NC(=O)CSc2nnc(-c3ccco3)c(-c3ccco3)n2)cc1 46.4%
CC1=NN(c2ccc(C)cc2C)C(=O)C1C(c1cccc(O)c1)C1C(=O)N(c2ccc(C)cc2C)N=C1C (centres undefined) 81.1%
